# Results filed as inconclusive are left out. Entries that show only a call come without a potency. A number with no mark means an inactive call. Active and inactive are the calls of the source. The call rests on the fitted dose curve; in most records, active means well fitted curve in the direction sought with a large enough effect in the repeat runs; inconclusive means weak or mixed curves; inactive means no such curve, though single readings can be large; an effect the other way counts as inactive or inconclusive.
# Key:
# [1] = molecular target: Cytochrome P450 2D6 (Homo sapiens) (UniProt P10635); test: Cytochrome P450 Family 2 Subfamily D Member 6 (CYP2D6) small molecule antagonists: luciferase reporter qHTS assay (AID 1671196); details: P450-Glo CYP2D6 enzyme assay, luciferin luminescence, 1 h; series mostly up to 115 µM; further: nearly all actives have a fitted effect of over 50% in size
# Chain of Cytochrome P450 2D6 (Homo sapiens) (P10635 whole entry, looked up): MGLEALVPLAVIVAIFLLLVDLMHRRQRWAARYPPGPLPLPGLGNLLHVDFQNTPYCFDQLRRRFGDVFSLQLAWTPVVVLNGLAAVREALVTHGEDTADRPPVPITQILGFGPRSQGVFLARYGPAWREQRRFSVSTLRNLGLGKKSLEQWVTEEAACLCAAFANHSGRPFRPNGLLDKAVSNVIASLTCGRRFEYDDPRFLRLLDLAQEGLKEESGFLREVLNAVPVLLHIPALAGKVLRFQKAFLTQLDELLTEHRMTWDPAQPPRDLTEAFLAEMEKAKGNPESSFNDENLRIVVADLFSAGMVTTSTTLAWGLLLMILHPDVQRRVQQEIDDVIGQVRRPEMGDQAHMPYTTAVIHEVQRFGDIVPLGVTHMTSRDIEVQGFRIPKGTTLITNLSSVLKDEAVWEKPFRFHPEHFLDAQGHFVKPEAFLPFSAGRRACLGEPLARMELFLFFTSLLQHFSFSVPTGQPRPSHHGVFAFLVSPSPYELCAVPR
# In short: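 Luminescence (RLU), read 20 min after detection reagent, indicated CYP2D6 conversion of proluciferin to luciferin during a 1 h NADPH-dependent reaction at room temperature.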
# [2] = molecular target: Cytochrome P450 2C9 (Homo sapiens) (UniProt P11712); test: Cytochrome P450 Family 2 Subfamily C Member 9 (CYP2C9) small molecule antagonists: luciferase reporter qHTS assay (AID 1671198); details: P450-Glo CYP2C9 enzyme assay, luciferin luminescence; series mostly up to 115 µM; further: nearly all actives have a fitted effect of over 50% in size
# Chain of Cytochrome P450 2C9 (Homo sapiens) (P11712 whole entry, looked up): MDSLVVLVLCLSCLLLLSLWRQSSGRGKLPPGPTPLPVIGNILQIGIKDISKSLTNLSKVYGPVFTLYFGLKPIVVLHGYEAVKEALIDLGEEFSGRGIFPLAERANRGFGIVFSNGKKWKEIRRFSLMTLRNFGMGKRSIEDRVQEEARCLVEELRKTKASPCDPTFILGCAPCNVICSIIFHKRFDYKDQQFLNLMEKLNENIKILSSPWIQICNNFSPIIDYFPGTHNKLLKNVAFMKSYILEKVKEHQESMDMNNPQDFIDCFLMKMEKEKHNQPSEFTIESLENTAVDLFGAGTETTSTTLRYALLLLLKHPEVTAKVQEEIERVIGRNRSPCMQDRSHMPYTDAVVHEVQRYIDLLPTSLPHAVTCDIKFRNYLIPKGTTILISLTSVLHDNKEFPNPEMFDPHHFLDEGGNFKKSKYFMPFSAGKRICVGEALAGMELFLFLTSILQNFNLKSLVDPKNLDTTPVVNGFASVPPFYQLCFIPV
# In short: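 CYP2C9 activity was measured with a P450-Glo proluciferin substrate. Enzyme–substrate mix was held with compound for 10 min at room temperature, then NADPH regeneration solution was added for 1 h at 37C. Luciferin product was read as luminescence.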
# [3] = molecular target: Cytochrome P450 1A2 (Homo sapiens) (UniProt P05177); test: Cytochrome P450 Family 1 Subfamily A Member 2 (CYP1A2) small molecule antagonists: luciferase reporter qHTS assay (AID 1671199); details: P450-Glo CYP1A2 enzyme, luciferin luminescence, 1 h; series mostly up to 115 µM; further: nearly all actives have a fitted effect of over 50% in size
# Chain of Cytochrome P450 1A2 (Homo sapiens) (P05177 whole entry, looked up): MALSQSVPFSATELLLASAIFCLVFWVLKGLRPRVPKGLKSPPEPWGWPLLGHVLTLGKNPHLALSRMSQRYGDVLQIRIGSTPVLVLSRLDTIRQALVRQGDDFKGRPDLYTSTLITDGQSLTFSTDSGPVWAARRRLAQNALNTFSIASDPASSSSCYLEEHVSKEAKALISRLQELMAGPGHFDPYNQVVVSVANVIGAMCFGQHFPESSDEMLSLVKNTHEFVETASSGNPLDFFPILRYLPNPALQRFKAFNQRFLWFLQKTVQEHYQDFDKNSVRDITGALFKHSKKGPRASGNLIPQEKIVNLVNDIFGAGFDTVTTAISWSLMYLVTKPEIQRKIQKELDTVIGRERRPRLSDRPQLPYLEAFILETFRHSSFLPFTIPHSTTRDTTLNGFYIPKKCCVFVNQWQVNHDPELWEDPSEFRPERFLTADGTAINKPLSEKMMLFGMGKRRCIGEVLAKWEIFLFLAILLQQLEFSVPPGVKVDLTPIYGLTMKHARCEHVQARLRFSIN
# In short: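 CYP1A2 turnover of a luminogenic substrate was quantified after 1 h with NADPH regeneration at room temperature. Furafylline served as positive control.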
# [4] = molecular target: Voltage-gated inwardly rectifying potassium channel KCNH2 (Homo sapiens) (UniProt Q12809); test: Human Ether-a-go-go-Related Gene (hERG) channel small molecule antagonists: fluorescence cell-based qHTS assay (AID 1671200); details: hERG-U2OS cells, FluxOR thallium flux fluorescence; series mostly up to 76.8 µM; further: nearly all actives have a fitted effect of over 50% in size;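 on activity change, negative = inhibition: hERG-expressing U2OS cells given a thallium stimulus after FluxOR II dye loading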
# Chain of Voltage-gated inwardly rectifying potassium channel KCNH2 (Homo sapiens) (Q12809 whole entry, looked up): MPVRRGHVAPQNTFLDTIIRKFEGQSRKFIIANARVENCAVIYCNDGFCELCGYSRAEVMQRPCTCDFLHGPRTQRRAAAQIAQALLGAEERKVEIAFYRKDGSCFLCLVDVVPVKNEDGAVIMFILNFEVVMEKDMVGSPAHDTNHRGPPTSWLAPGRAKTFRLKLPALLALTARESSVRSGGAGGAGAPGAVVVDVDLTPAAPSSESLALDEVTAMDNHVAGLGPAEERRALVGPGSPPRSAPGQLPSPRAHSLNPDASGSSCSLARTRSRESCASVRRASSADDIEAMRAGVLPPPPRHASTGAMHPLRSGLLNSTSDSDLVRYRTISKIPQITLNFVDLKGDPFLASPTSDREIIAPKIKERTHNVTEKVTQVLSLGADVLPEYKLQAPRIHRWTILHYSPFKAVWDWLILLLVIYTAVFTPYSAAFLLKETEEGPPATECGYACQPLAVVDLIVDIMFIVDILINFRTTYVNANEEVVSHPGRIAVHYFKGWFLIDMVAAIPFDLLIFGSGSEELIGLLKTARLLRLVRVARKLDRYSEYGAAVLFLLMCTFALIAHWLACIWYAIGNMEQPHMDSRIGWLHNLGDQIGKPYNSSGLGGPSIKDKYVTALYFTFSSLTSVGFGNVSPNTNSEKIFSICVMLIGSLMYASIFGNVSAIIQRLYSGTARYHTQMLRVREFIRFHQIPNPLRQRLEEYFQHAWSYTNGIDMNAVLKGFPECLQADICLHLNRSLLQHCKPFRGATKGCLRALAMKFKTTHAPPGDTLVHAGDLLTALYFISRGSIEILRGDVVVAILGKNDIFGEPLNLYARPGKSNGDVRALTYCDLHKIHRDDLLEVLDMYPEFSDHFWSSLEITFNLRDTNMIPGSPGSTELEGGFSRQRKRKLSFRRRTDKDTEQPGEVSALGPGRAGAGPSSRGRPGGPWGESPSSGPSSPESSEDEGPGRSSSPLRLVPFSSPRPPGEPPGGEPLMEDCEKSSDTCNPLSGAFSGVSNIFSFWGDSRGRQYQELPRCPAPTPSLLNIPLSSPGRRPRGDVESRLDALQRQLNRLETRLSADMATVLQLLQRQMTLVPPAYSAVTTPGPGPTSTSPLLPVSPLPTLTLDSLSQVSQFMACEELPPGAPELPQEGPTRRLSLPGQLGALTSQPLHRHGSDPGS
# In short: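 Channel function was assessed by thallium flux. Cells seeded the previous day and kept at 37 C took up FluxOR II dye over 1 h in the dark at room temperature, then sat another 10 min before stimulation.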
# [5] = molecular target: Cytochrome P450 3A4 (Homo sapiens) (UniProt P08684); test: Cytochrome P450 Family 3 Subfamily A Member 4 (CYP3A4) small molecule antagonists: luciferase reporter qHTS assay (AID 1671201); details: P450-Glo CYP3A4 enzyme, luciferin luminescence, 1 h; series mostly up to 115 µM; further: nearly all actives have a fitted effect of over 50% in size
# Chain of Cytochrome P450 3A4 (Homo sapiens) (P08684 whole entry, looked up): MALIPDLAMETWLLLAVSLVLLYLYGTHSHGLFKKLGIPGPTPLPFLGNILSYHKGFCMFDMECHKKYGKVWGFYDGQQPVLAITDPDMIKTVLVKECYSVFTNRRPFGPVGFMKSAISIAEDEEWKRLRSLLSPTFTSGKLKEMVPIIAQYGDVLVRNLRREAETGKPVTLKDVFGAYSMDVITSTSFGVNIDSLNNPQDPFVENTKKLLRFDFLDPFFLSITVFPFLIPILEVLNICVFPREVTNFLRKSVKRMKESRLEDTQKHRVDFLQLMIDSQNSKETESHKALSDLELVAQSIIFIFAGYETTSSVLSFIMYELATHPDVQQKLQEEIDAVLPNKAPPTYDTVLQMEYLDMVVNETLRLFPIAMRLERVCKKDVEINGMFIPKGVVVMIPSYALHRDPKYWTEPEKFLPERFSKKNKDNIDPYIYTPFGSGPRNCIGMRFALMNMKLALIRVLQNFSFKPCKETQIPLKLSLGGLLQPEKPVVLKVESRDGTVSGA
# In short: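 Compounds in DMSO were pin-transferred onto CYP3A4 enzyme-substrate mix and held 10 min at room temperature. NADPH regenerating solution started the reaction for 1 h; luciferin detection reagent stopped it, and luminescence was read after 20 min.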
# [6] = molecular target: Cytochrome P450 2C19 (Homo sapiens) (UniProt P33261); test: Cytochrome P450 Family 2 Subfamily C Member 19 (CYP2C19) small molecule antagonists: luciferase reporter qHTS assay (AID 1671197); details: P450-Glo CYP2C19 enzyme, luciferin luminescence, 1 h; series mostly up to 115 µM; further: nearly all actives have a fitted effect of over 65% in size
# Chain of Cytochrome P450 2C19 (Homo sapiens) (P33261 whole entry, looked up): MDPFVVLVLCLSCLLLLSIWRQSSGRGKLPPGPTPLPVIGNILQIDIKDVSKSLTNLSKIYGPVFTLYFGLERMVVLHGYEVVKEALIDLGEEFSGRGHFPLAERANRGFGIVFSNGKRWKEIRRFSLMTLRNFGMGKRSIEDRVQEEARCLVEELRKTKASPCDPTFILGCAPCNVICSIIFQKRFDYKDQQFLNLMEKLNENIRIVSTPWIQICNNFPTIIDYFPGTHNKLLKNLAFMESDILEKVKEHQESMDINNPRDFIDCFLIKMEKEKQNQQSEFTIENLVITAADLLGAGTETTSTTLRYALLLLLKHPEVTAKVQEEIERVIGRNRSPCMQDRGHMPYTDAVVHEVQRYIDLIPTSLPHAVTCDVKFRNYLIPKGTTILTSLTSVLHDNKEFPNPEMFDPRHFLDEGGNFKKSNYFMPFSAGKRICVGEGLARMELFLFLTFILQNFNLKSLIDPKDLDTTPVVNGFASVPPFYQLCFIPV
# In short: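 CYP2C19 P450-Glo, 1536-well qHTS. Cpd + enzyme/proluciferin substrate 10 min RT; + NADPH regen, 37C 1 h; stop with luciferin detection reagent, 20 min RT, luminescence (RLU). Pos ctrl ketoconazole.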
# Potency means the concentration at half of the fitted maximal effect.
compound,measurement,setting,value
C/C(=C\C(C)CC(C)CC(C)C)C1CC(=O)OC1=O (configuration not stated),Potency,[1],35.6 µM (active)
same,Potency,[2],56.4 µM (active)
same,Potency,[3],inactive
same,Potency,[4],inactive
same,Potency,[5],inactive
O=C(Cl)c1ccc(F)c(Cl)c1,Potency,[6],inactive
same,Potency,[2],inactive
same,Potency,[3],inactive
same,Potency,[4],inactive
same,Potency,[5],inactive
COC(=O)c1cc(Cl)ccc1[N+](=O)[O-],Potency,[6],79.6 µM (active)
same,Potency,[2],inactive
same,Potency,[4],inactive
same,Potency,[5],inactive
Nc1ncnc2c1ncn2[C@@H]1O[C@H](CO)[C@@H](O)[C@H]1O,Potency,[4],inactive
CC(=O)Nc1cccc(N)c1,Potency,[6],57.2 µM (active)
same,Potency,[4],inactive
O=C(O)c1ccncc1,Potency,[4],inactive
O=c1[nH]nc(-c2ccc([N+](=O)[O-])o2)o1,Potency,[6],79.6 µM (active)
same,Potency,[3],31.7 µM (active)
same,Potency,[4],inactive
same,Potency,[5],inactive
[O-][n+]1ccc(Cl)cc1,Potency,[2],inactive
same,Potency,[3],inactive
same,Potency,[4],inactive
same,Potency,[5],inactive
Cc1cc(N)n(-c2ccccc2)n1,Potency,[6],28.3 µM (active)
same,Potency,[4],inactive
same,Potency,[5],inactive
CC(C)(Cc1c[nH]c2ccccc12)NCC(O)COc1ccccc1C#N (configuration not stated),Potency,[6],inactive
same,Potency,[4],8.49 µM (active)
same,Potency,[5],inactive
CCCCCCCCNC,Potency,[6],22.4 µM (active)
same,Potency,[4],inactive
same,Potency,[5],inactive
CC(C(=O)O)c1ccc(/C=C2\CCCCC2=O)cc1 (configuration not stated),Potency,[2],inactive
same,Potency,[3],inactive
same,Potency,[4],inactive
same,Potency,[5],inactive
COC(=O)Cc1cccc2ccccc12,Potency,[6],79.6 µM (active)
same,Potency,[2],inactive
same,Potency,[3],20 µM (active)
same,Potency,[4],inactive
same,Potency,[5],inactive
O=C1c2ccccc2C(=O)c2c1ccc(O)c2O,Potency,[6],inactive
same,Potency,[4],inactive
same,Potency,[5],inactive
FC(F)(Cl)C(F)(Cl)Cl,Potency,[6],inactive
same,Potency,[2],inactive
same,Potency,[4],inactive
same,Potency,[5],inactive
CCOc1ccc(NC(C)=O)cc1N,Potency,[6],36.1 µM (active)
same,Potency,[3],16.1 µM (active)
same,Potency,[4],inactive
CCCCOC(=O)C(C)Oc1ccc(Oc2ccc(C(F)(F)F)cn2)cc1 (configuration not stated),Potency,[6],50.2 µM (active)
same,Potency,[2],22.4 µM (active)
same,Potency,[3],22.4 µM (active)
same,Potency,[4],24.5 µM (active)
same,Potency,[5],inactive
CC(=O)Nc1ccccc1O,Potency,[4],inactive
CCOCCn1c(N2CCCN(C)CC2)nc2ccccc21,Potency,[6],inactive
same,Potency,[3],inactive
same,Potency,[4],7.56 µM (active)
Nc1ccc(C(=O)Oc2ccccc2)c(O)c1,Potency,[2],27.5 µM (active)
same,Potency,[4],inactive
OCCc1ccncc1,Potency,[3],22.4 µM (active)
same,Potency,[4],inactive
same,Potency,[5],28.3 µM (active)
CCOc1cc(OCC)c(C(C)=O)cc1OCC,Potency,[6],69.8 µM (active)
same,Potency,[4],inactive
same,Potency,[5],35 µM (active)
O=[N+]([O-])c1ccc(Cl)cc1Cl,Potency,[6],inactive
same,Potency,[2],inactive
same,Potency,[4],inactive
same,Potency,[5],inactive
O=Cc1ccc([N+](=O)[O-])cc1,Potency,[4],inactive
O=C(N[C@@H](Cc1ccccc1)[C@@H](O)C(=O)N1C[C@@H](O)[C@@H](O)C1)c1cc2cc(Cl)ccc2[nH]1,Potency,[6],39.9 µM (active)
same,Potency,[2],35.6 µM (active)
same,Potency,[4],inactive
Nc1ccc(-c2ccc(F)cc2)cc1,Potency,[6],8.94 µM (active)
same,Potency,[2],14.2 µM (active)
same,Potency,[3],0.502 µM (active)
same,Potency,[4],inactive
same,Potency,[5],11.2 µM (active)
CC1=CC(=C(c2ccc(N)cc2)c2ccc(N)cc2)C=CC1=N,"activity change, negative = inhibition",[4],-5.88% [at 6.97 µM]
same,Potency,[5],2.86 µM (active)
O=C(O)c1ccc2cc(O)ccc2c1,Potency,[2],inactive
same,Potency,[4],inactive
same,Potency,[5],inactive
C=C[Si](OCC)(OCC)OCC,Potency,[4],inactive
COC=O,"activity change, negative = inhibition",[6],14.6% [at 10.5 µM]
same,"activity change, negative = inhibition",[2],-23.5% [at 10.5 µM]
same,"activity change, negative = inhibition",[4],-1.77% [at 6.97 µM]
same,"activity change, negative = inhibition",[5],11.4% [at 10.5 µM]
CCCCCCCCCCCCCCCCN,Potency,[2],inactive
same,Potency,[3],inactive
same,Potency,[4],inactive
same,Potency,[5],inactive
O=S(=O)(O)c1cc(Cl)c(Cl)cc1Cl,Potency,[6],inactive
same,Potency,[2],31.7 µM (active)
same,Potency,[4],inactive
same,Potency,[5],inactive
CCc1c(C)[nH]c2c1C(=O)C(CN1CCOCC1)CC2 (configuration not stated),Potency,[3],inactive
same,Potency,[4],inactive
CCc1ccc2c(c1)C(=O)c1ccccc1C2=O,Potency,[6],11.2 µM (active)
same,Potency,[2],10 µM (active)
same,Potency,[5],17.8 µM (active)
Nc1ccccc1Nc1ccccc1,Potency,[3],7.12 µM (active)
same,Potency,[4],inactive
same,Potency,[5],31.8 µM (active)
S=c1[nH][nH]c(=S)s1,Potency,[6],22.4 µM (active)
same,Potency,[2],20 µM (active)
same,Potency,[3],inactive
same,Potency,[4],inactive
same,Potency,[5],inactive
CC(Cc1ccccc1)(NC(=O)CN)c1ccccc1 (configuration not stated),Potency,[4],inactive
CCN(CCCCOC(=O)c1ccc(OC)c(OC)c1)C(C)Cc1ccc(OC)cc1 (configuration not stated),Potency,[2],inactive
same,Potency,[3],inactive
same,Potency,[4],3.38 µM (active)
CC(C)(O)C(=O)O,Potency,[6],inactive
same,Potency,[2],inactive
same,Potency,[4],inactive
same,Potency,[5],inactive
CCC(C)C1N=C(C)C(C)S1 (configuration not stated),Potency,[6],39.9 µM (active)
same,Potency,[2],39.9 µM (active)
same,Potency,[4],inactive
same,Potency,[5],25.2 µM (active)

# Reference: PubChem BioAssay (Tox21)
